In PubChem BioAssay:
The source made the active and inactive calls. Unless noted, how the calls were made is not given here.

How the values were obtained:
[1] = test system: Wnt5a (protein binding on small-molecule microarray); test: Wnt5a binders on small-molecule microarray, primary screen, biophysical, 635/667 nm fluorescence (AID 1142); settings: 635 nm fluorescence, higher = more signal;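 further: fluorescence read at 667 nm with signal to noise per printed feature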
[2] = cell viability in Huh7 cells, primary screen, cytotoxicity control for HCV replication inhibitor project, CellTiter-Glo luminescence, basal, 48 h (AID 1143); settings: Huh7 HCV replicon, higher = more signal, called active from +8 up or from −8 down;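 further: Huh7 hepatoma cells carrying a hepatitis C replication reporter with no stimulus; test concentration not given here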
[3] = P. aeruginosa biofilm formation inhibitors, primary screen, PAO1 strain, BacTiter-Glo luminescence, LB-PBS (AID 1144); settings: 12 h, higher = more signal
[4] = CREB reporter modulators without forskolin, primary screen, cell-based, PC12, CRE-LacZ reporter, unstimulated (AID 1145); settings: no forskolin, luminescence, 4.5 h, higher = more signal, called active from +8 up or from −8 down
[5] = CREB reporter modulators under forskolin, primary screen, cell-based, PC12, CRE-LacZ reporter, forskolin-stimulated (AID 1146); settings: luminescence, 4.5 h, higher = more signal, called active from +8 up or from −8 down;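 further: PC12 cells with 6xCRE LacZ reporter stimulated by forskolin 10 µM; beta-galactosidase reporter signal reflecting CREB driven transcription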
[6] = biological target: Streptavidin (Streptomyces avidinii) (UniProt P22629); test: streptavidin binders on small-molecule microarray, primary screen, artefact control for SMM compound annotation, biophysical, 635/667 nm fluorescence (AID 1147); settings: streptavidin binding, higher = more signal;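 further: signal reflects streptavidin binding to arrayed compounds as a control protein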
[7] = small-molecule binders of probe aInhba, primary screen, biochemical, small-molecule microarray, 635/667 nm fluorescence (AID 1148); settings: higher = more signal;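 further: score merges 667nm spot fluorescence with signal-to-noise for antibody binding to printed compounds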
Torsin-1A (Homo sapiens) [8] = biological target: Torsin-1A (Homo sapiens) (UniProt O14656); test: torsin A binders from cell lysate, primary screen, small-molecule microarray, wild-type, 635/667 nm (AID 1149); settings: COS7 hTOR1A-WT lysate, 635 nm fluorescence, higher = more signal
Torsin-1A (Homo sapiens) [9] = biological target: Torsin-1A (Homo sapiens) (UniProt O14656); test: small-molecule binders of mutant TOR1A in lysate, primary screen, cell lysate, small-molecule microarray, COS7 lysate, 635/667 nm fluorescence (AID 1150); settings: COS7 hTOR1A mutant lysate, 635 nm fluorescence, higher = more signal;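 further: score pools 667 nm emission and signal to noise measuring lysate protein binding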
[10] = test system: Sonic hedgehog protein (Shh); test: small-molecule binders of Shh protein, primary screen, biochemical, small-molecule microarray, 635/667 nm fluorescence (AID 1151); settings: small-molecule microarray binding, 635 nm fluorescence; higher = more signal;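 further: Shh protein binding to compounds spotted on small-molecule microarray slides; score combines spot fluorescence intensity with signal-to-noise across triplicate slides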

Torsin-1A (Homo sapiens), sequence (O14656 whole entry, looked up): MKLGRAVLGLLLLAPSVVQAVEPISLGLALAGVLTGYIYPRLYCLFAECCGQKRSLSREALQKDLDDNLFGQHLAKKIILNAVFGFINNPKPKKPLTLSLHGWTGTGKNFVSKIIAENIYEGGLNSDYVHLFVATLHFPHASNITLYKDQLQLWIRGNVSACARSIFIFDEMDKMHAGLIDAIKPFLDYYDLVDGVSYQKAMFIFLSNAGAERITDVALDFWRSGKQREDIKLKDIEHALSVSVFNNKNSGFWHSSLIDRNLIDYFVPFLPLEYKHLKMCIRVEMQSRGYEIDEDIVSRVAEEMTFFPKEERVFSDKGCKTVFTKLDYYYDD
Streptavidin (Streptomyces avidinii), sequence (P22629 whole entry, looked up): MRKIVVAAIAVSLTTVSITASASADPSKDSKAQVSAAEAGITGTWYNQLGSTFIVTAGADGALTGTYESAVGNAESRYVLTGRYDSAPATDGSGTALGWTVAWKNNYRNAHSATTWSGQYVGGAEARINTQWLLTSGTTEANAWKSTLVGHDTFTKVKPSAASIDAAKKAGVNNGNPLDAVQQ

| Compound | composite z-score [1] | z-score [2] | z-score [3] | z-score [4] | z-score [5] | composite z-score [6] | composite z-score [7] | composite z-score (Torsin-1A (Homo sapiens) [8]) | composite z-score (Torsin-1A (Homo sapiens) [9]) | composite z-score [10] |
| --- | --- | --- | --- | --- | --- | --- | --- | --- | --- | --- |
| COC(=O)C=CCCc1coc(C=CCNC(=O)OC)n1 | 0.4 | -0.0328 (inactive) | -0.0662 (inactive) | 0.38 (inactive) | 0.702 (inactive) | 0.0242 | 0.432 | 0.583 | 0.205 | 1.15 |
| CC[C@@H](c1ccccc1)n1c(=O)n2n(c1=O)[C@H]1[C@H](O)[C@@H]3O[C@@H]3C(=NOC[C@@H](O)COCc3ccco3)[C@H]1CC2 | 0.112 | 0.456 (inactive) | 0.232 (inactive) | 0.704 (inactive) | 0.427 (inactive) | -0.715 | -0.257 | -0.354 | -0.517 | 1.07 |
| COC(=O)[C@H]1[C@@H](O)[C@@]2(O)c3ccccc3O[C@@]2(c2ccccc2)[C@@H]1c1ccccc1 | -0.113 | -0.359 (inactive) | 0.576 (inactive) | 1.57 (inactive) | 0.0923 (inactive) | -0.419 | -0.0361 | -0.225 | 0.258 | 0.143 |
| COc1cccc([C@H]2Oc3ccc(OC)cc3C(=NOC[C@@H](O)COCc3ccco3)[C@@H]2O)c1 | -0.217 | -0.564 (inactive) | 0.357 (inactive) | 4.9 (inactive) | 0.493 (inactive) | -0.903 | -0.205 | -1.7 | -1.38 | -0.0734 |
| CON=C1[C@H]2CCn3c(=O)n(-c4ccccc4)c(=O)n3[C@H]2[C@H](O)[C@@H]2O[C@H]12 | 0.0275 | 0.653 (inactive) | -0.633 (inactive) | 1.55 (inactive) | 0.236 (inactive) | 0.0011 | -0.268 | 0.144 | 0.606 | 0.435 |
| COc1cccc([C@H]2Oc3ccc(OC)cc3C(=NO[C@@H](C)c3cn([C@H](CO)Cc4ccccc4)nn3)[C@@H]2O)c1 | -0.353 | -0.404 (inactive) | 0.0128 (inactive) | 6.77 (inactive) | 0.661 (inactive) | 0.326 | -0.0986 | -0.44 | -0.137 | -0.243 |
| COC(=O)CC=C[C@@H](C)[C@@H](C=NO[C@H](C)c1cn([C@H](CO)Cc2ccccc2)nn1)OC | 0.247 | -0.742 (inactive) | 0.226 (inactive) | 0.359 (inactive) | 0.303 (inactive) | 0.21 | -0.128 | 1.09 | 1.78 | 1.08 |
| COC(=O)[C@H](C)NC(=O)CCC1CC(OC(=O)NCCc2ccc(F)cc2)CC2(CCCC(COC(=O)NCc3cccc(C(F)(F)F)c3)O2)O1 (stereo not given in full) | 0.116 | -0.382 (inactive) | 0.198 (inactive) | 0.0178 (inactive) | 0.144 (inactive) | 0.213 | -0.242 | 0.818 | 0.0548 | 1.09 |
| CCOC(=O)[C@H](Cc1ccccc1)NC(=O)CCC1CC(OC(=O)NCc2cccc3ccccc23)CC2(CCCC(COC(=O)NCCC(C)C)O2)O1 (stereo not given in full) | -0.0404 | 0.0896 (inactive) | -0.863 (inactive) | -0.525 (inactive) | 0.214 (inactive) | 1.8 | -0.231 | 1.5 | -0.359 | -0.226 |
| CC(CCC(=O)OC[C@H]1O[C@H](C#Cc2ccccc2)C=C[C@@H]1Oc1ccc(C)cc1)=NO[C@H](C)c1cn([C@H](CO)Cc2ccccc2)nn1 | -0.313 | -0.874 (inactive) | 0.195 (inactive) | 0.15 (inactive) | 1.15 (inactive) | 0.0184 | -0.149 | -0.234 | 0.683 | 0.327 |
| Cc1cc2c(nc1C)CCCCN2CC(C)ON=C[C@@H](C)[C@H](OCc1ccccc1)C(C)C (stereo not given in full) | -0.918 | -4.86 (inactive) | 0.207 (inactive) | 2.44 (inactive) | 0.676 (inactive) | -1.88 | -0.26 | -3.92 | -1.34 | -0.436 |
| CCN1C(=O)[C@H]2[C@H]3[C@H](O)[C@H](O)CC(=NOC[C@H]4O[C@H](c5ccccc5)C=C[C@@H]4Oc4ccc(OC)cc4)[C@@H]3CC[C@H]2C1=O | 0.353 | -0.509 (inactive) | 1.13 (inactive) | 0.843 (inactive) | 0.126 (inactive) | 0.29 | 0.0497 | 0.66 | 0.586 | 0.827 |
| CCOC(=O)NN=C1C[C@@H](O)[C@@H](O)[C@@H]2[C@@H]3C(=O)N([C@@H](C)c4ccccc4)C(=O)[C@@H]3CC[C@H]12 | 0.0373 | -0.339 (inactive) | 0.627 (inactive) | -0.115 (inactive) | -0.174 (inactive) | -0.0822 | -0.0131 | 0.834 | 0.522 | 0.127 |
| O=c1n(-c2ccccc2)c(=O)n2n1CC[C@@H]1C(=NOCc3ccccc3)[C@H]3O[C@H]3[C@@H](O)[C@@H]12 | 0.18 | 0.492 (inactive) | 0.251 (inactive) | -0.385 (inactive) | -0.314 (inactive) | -0.445 | -0.0695 | -0.614 | -0.315 | -0.0835 |
| COC(=O)CC=C[C@@H](C)[C@@H](C=NOC[C@@H](O)[C@H]1O[C@@H]2OC(C)(C)O[C@@H]2[C@H]1O)NS(=O)(=O)c1ccc(C)cc1 | 0.242 | 0.0198 (inactive) | 0.603 (inactive) | -0.245 (inactive) | 0.285 (inactive) | -0.0169 | 0.163 | 0.92 | 0.387 | 0.288 |
